Measured values taken from PubChem BioAssay (NCATS).
Inconclusive results are not listed. The source made the active and inactive calls. Calls come from the whole dose curve; as a rule, active = well fitted cell-killing curve with a large enough effect; inconclusive = small, poorly fitted or top-dose-only effect, or effect the other way; inactive = no such curve, though single readings can be large or run the other way.
Potency is the fitted concentration of half-maximal effect.

Assay: Quantitative High-Throughput drug screen in 47 multiple myeloma cell lines against the NCATS MIPE library collection: VP6_DJ cell viability assay (AID 1919867); note: nearly all actives have a fitted effect of over 40% in size
Settings: ATP luminescence, 48 h; series mostly up to 45.8 µM
Excerpt: PI: Beverly A. Mock Ph.D.
Laboratory of Cancer Biology and Genetics,
Center for Cancer Research, National Cancer Institute,
National Institute of Health, Bethesda, Maryland
Drug resistance and disease progression are common in multiple myeloma (MM) patients, underscoring the need for new therapeutic combinations. […] We hypothesized that effective combinations would reduce MYC expression and enhance p16 activity. […] These preclinical data identify potentially useful drug combinations for evaluation in drug-resistant MM and reveal potential mechanisms of combined drug sensitivity.
Described herein is the primary MIPE qHTS used to cherrypick compounds. Validated compounds were then further tested for potential synergistic activiy.
[1] Peat TJ, Gaikwad SM, Dubois W, Gyabaah-Kessie N, Zhang S, Gorjifard S, Phyo Z, Andres M, Hughitt VK, Simpson RM, Miller MA, Girvin AT, Taylor A, Williams D, D'Antonio N, Zhang Y, Rajagopalan A, Flietner E, Wilson K, Zhang X, Shinn P, Klumpp-Thomas C, McKnight C, Itkin Z, Chen L, Kazandijian D, Zhang J, Michalowski AM, Simmons JK, Keats J, Thomas CJ, Mock BA. Drug combinations identified by high-throughput screening promote cell cycle transition and upregulate Smad pathways in myeloma. Cancer Lett. 2023 Aug 1;568:216284. doi: 10.1016/j.canlet.2023.216284. Epub 2023 Jun 24. PMID: 37356470; PMCID: PMC10408729.
SEQUENCE No. (e.g., 1, 2, 3, etc.); […] (e.g., Cells, Incubation, Reagent, etc.); VALUE and DESCRIPTION.
1; Cells; 5 uL; white, solid bottom 1536-well Greiner assay plate.
2; Compounds; 23 nL; Kalypsis pin tool (Wako USA) equipped with a 1536-well pin head to transfer to the assay plates.
3; Incubation; 48 hours; 37C incubation.
4; Reagent;5uL; CellTiter Glo (Promega).
5; Detector; 425V; Luminescence; Viewlux PerkinElmer.
NOTES (numbers refer to Sequence numbers above)
1. The cell-based screening methods employed in this study were like those previously published. Briefly, the corresponding myeloma cell lines were screened in 1,536-well plates with 500 cells, 5-uL per well for inhibition of cell viability (assessed by measuring ATP levels with CellTiterGlo).
2. NCATS MIPE 4.0 library of approved and investigational drugs were added using the Kalypsis pin tool. Wells treated with DMSO only for 100% viability and media only for 0% viability were used as controls.
3. The assay plates were covered and incubated for 48 hours in a 37C, 5% CO2 incubator with controlled humidity.
4. After 48 hours, CellTilter-GloTM luminescent substrate mix (Promega) reagent was added to the assay plate and plates we incubated for 5 min at room temperature.
5. Signal was measured as median relative luminescence units on a ViewLux (PerkinElmer) multiplate reader.
[1] Heske CM, Davis MI, Baumgart JT, Wilson K, Gormally MV, Chen L, Zhang X, Ceribelli M, Duveau DY, Guha R, Ferrer M, Arnaldez FI, Ji J, Tran HL, Zhang Y, Mendoza A, Helman LJ, Thomas CJ. Matrix Screen Identifies Synergistic Combination of PARP Inhibitors and Nicotinamide Phosphoribosyltransferase (NAMPT) Inhibitors in Ewing Sarcoma. Clin Cancer Res. 2017 Dec 1;23(23):7301-7311. doi: 10.1158/1078-0432.CCR-17-1121. Epub 2017 Sep 12. PMID: 28899971; PMCID: PMC6636827.
For `Cc1ncc([N+](=O)[O-])n1CCO`, the Potency was “inactive”.
With `CC(N)C12CC3CC(CC(C3)C1)C2` (stereo not given) the Potency was “inactive”.
For `O=P(O)(O)C(O)(Cc1cccnc1)P(=O)(O)O`, the Potency was “inactive”.
In the case of `COC(=O)Nc1nc2ccc(C(=O)c3ccccc3)cc2[nH]1`, the Potency was 2.35 µM (active).
For `CCn1cc(C(=O)O)c(=O)c2cc(F)c(N3CCNCC3)cc21`, the Potency was “inactive”.
For `O=C(O)c1cccnc1`, the Potency was 16.6 µM (active).
In the case of `CNNCc1ccc(C(=O)NC(C)C)cc1`, the Potency was “inactive”.
For `CC(C)OC(=O)C(C(=O)OC(C)C)=C1SC=CS1`, the Potency was “inactive”.
For `Cc1oc(=O)oc1CN1CCN(c2cc3c(cc2F)c(=O)c(C(=O)O)c2n3C(C)S2)CC1` (stereo not given), the Potency was “inactive”.
For `CC(C)(C)C(=O)OCOP(=O)(COCCn1cnc2c(N)ncnc21)OCOC(=O)C(C)(C)C`, the Potency was 1.05 µM (active).
In the case of `COC(=O)Nc1nc2ccc(S(=O)c3ccccc3)cc2[nH]1` (stereo not given), the Potency was 13.2 µM (active).
In the case of `CCCCc1oc2ccc(NS(C)(=O)=O)cc2c1C(=O)c1ccc(OCCCN(CCCC)CCCC)cc1`, the Potency was 7.43 µM (active).
With `CC(C)(C)NC(=O)[C@H]1CC[C@H]2[C@@H]3CC[C@H]4NC(=O)C=C[C@]4(C)[C@H]3CC[C@]12C` the Potency was 0.662 µM (active).
For `CC1=C(C(=O)O)N2C(=O)[C@@H](NC(=O)C(N)c3ccccc3)[C@H]2SC1` (stereo not given in full), the Potency was “inactive”.
For `CCCOc1ccc(C(=O)OCCN(CC)CC)cc1N`, the Potency was 9.35 µM (active).
For `CO[C@@]12[C@H](COC(N)=O)C3=C(C(=O)C(C)=C(N)C3=O)N1C[C@@H]1N[C@@H]12`, the Potency was 20.9 µM (active).
For `CC1(C)[C@H](C(=O)O)N2C(=O)C[C@H]2S1(=O)=O`, the Potency was “inactive”.
In the case of `Nc1nc(=S)c2[nH]cnc2[nH]1`, the Potency was 1.66 µM (active).
In the case of `CN(CCOc1ccc(CC2SC(=O)NC2=O)cc1)c1ccccn1` (stereo not given), the Potency was “inactive”.
In the case of `NC1(c2ccc(-c3nc4ccn5c(=O)[nH]nc5c4cc3-c3ccccc3)cc2)CCC1`, the Potency was 1.87 µM (active).
In the case of `CCCCCCNC(=O)n1cc(F)c(=O)[nH]c1=O`, the Potency was 5.26 µM (active).
For `NC(N)=NC(N)=NCCc1ccccc1`, the Potency was 10.5 µM (active).
With `CCCc1cc(C(N)=S)ccn1` the Potency was “inactive”.
For `CNCC[C@H](Oc1cccc2ccccc12)c1cccs1`, the Potency was 3.72 µM (active).
With `C[C@]12C=CC(=O)C=C1CC[C@@H]1[C@@H]2C(=O)C[C@@]2(C)[C@H]1CC[C@]2(O)C(=O)CO` the Potency was “inactive”.
For `CN1CCCC(n2nc(Cc3ccc(Cl)cc3)c3ccccc3c2=O)CC1` (stereo not given), the Potency was 1.48 µM (active).
For `O=NN(CCCl)C(=O)NC1CCCCC1`, the Potency was “inactive”.
For `Nc1ccc(S(=O)(=O)Nc2ccccn2)cc1`, the Potency was “inactive”.
With `CCC(=O)O[C@]1(C(=O)SCF)[C@H](C)C[C@H]2[C@@H]3C[C@H](F)C4=CC(=O)C=C[C@]4(C)[C@@]3(F)[C@@H](O)C[C@@]21C` the Potency was 33.2 µM (active).
For `COc1cc(NCc2ccc3nc(N)nc(N)c3c2C)cc(OC)c1OC`, the Potency was 2.64 µM (active).
With `CCn1cc(C(=O)O)c(=O)c2cc(F)c(N3CCN(C)CC3)cc21` the Potency was “inactive”.
In the case of `C1CCC(C(CC2CCCCN2)C2CCCCC2)CC1` (stereo not given), the Potency was 8.33 µM (active).
With `Nc1[nH]c(=O)ncc1F` the Potency was 20.9 µM (active).
For `CNC(=O)c1cc(Oc2ccc(NC(=O)Nc3ccc(Cl)c(C(F)(F)F)c3)cc2)ccn1`, the Potency was 8.33 µM (active).
In the case of `O=C(O)c1cn(C2CC2)c2cc(N3CCNCC3)c(F)cc2c1=O`, the Potency was “inactive”.
For `O=C(O)c1ccc(-n2nc(-c3ccccc3O)nc2-c2ccccc2O)cc1`, the Potency was 16.6 µM (active).
For `Nc1nc(N)nc(-c2cc(Cl)ccc2Cl)n1`, the Potency was 6.62 µM (active).
In the case of `Cc1onc(-c2ccccc2Cl)c1C(=O)N[C@@H]1C(=O)N2[C@@H]1SC(C)(C)[C@@H]2C(=O)O`, the Potency was “inactive”.
For `NC(=O)N1c2ccccc2CC(=O)c2ccccc21`, the Potency was “inactive”.
With `COc1ccc(C(=O)CC(=O)c2ccc(C(C)(C)C)cc2)cc1` the Potency was 2.64 µM (active).
